Among the data in article PMC4081100, “A DNA-binding-site landscape and regulatory network analysis for NAC transcription factors in Arabidopsis thaliana” are binding signal values, retold here.

Holding throughout (assay): universal protein binding microarray (PBM); transcription factors of Arabidopsis thaliana; high values mean tight binding
What all share (conditions): protein: recombinant; tags: GST; chain copies: 2; dsDNA, one strand shown

One assay concerns the target T1, GST-ANAC092(1-176) (Arabidopsis thaliana, UniProt Q9FKA0 1-176).
T1 sequence: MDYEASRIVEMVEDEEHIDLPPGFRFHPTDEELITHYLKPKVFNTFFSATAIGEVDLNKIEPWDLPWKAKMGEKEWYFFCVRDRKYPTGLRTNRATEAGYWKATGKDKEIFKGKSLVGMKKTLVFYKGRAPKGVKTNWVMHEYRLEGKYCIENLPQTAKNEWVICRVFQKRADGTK
A digest of the protocol:
(§1)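 Binding is expressed as the normalised enrichment score (E-score). Proteins carrying a GST tag, whether NAC-domain, full-length or DNA-binding-domain forms, were induced in cells, and zinc acetate was added for zinc-finger proteins. After purification on glutathione–Sepharose 4B and quantification by A280 or anti-GST western blot, each was applied in duplicate at 200 to 500 nM final to custom all-10-mer Agilent 4 × 180K arrays made double-stranded by primer extension. Gapped and ungapped 8-mers were scored.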

The target of the next assay is GST-NTL6(1-168) (Arabidopsis thaliana, UniProt Q9SCK6 1-168). The method in brief:
as §1

The target of the next assay is T2, GST-ANAC019 NAC domain (Arabidopsis thaliana, UniProt Q9C932 14-162).
T2 sequence: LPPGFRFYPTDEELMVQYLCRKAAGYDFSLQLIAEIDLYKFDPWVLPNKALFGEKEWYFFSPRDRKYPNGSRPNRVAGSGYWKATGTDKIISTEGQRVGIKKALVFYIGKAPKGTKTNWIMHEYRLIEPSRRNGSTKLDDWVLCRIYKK
The method in brief:
as §1

The next assay addresses T3, GST-ANAC055(1-171) (Arabidopsis thaliana, UniProt Q9LDY8 1-171).
T3 sequence: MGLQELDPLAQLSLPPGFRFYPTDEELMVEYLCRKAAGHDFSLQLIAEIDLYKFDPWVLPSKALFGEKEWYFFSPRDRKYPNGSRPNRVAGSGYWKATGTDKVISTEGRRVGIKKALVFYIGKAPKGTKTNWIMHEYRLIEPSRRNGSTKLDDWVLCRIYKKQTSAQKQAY
The method in brief: as §1

The target of another assay is T4, GST-ATAF1 NAC domain (Arabidopsis thaliana, UniProt Q39013 7-158).
T4 sequence: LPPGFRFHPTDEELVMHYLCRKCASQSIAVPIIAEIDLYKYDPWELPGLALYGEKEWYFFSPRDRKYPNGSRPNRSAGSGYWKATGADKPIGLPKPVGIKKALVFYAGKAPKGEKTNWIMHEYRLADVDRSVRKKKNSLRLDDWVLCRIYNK
The method in brief:
as §1

For assay [1], the target named is T5, GST-ANAC092(1-285) full length (Arabidopsis thaliana, UniProt Q9FKA0 1-285).
T5 sequence: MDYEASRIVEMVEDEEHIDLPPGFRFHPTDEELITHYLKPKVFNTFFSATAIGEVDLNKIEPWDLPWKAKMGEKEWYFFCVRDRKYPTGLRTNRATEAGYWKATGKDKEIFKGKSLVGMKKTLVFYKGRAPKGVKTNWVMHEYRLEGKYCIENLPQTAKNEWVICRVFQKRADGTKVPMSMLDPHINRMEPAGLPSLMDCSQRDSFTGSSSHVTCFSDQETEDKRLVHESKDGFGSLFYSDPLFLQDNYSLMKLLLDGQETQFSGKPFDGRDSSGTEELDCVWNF
A digest of the protocol: as §1

A further assay has as its target T6, GST-NAP(1-166) (Arabidopsis thaliana, UniProt O49255 1-166).
T6 sequence: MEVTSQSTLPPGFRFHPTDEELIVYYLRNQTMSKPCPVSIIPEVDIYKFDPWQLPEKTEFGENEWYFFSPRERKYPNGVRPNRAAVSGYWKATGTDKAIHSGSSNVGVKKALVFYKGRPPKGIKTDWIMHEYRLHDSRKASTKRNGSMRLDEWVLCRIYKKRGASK
A digest of the protocol:
as §1

In a further assay the target is T7, GST-NST2(1-184) (Arabidopsis thaliana, UniProt Q9M274 1-184).
T7 sequence: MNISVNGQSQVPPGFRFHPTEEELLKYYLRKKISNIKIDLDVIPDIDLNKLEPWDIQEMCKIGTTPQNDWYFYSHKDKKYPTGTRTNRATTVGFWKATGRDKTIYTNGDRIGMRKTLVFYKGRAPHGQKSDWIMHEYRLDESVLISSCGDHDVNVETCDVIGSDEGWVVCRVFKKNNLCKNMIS
A digest of the protocol:
as §1

In another assay the target is T8, GST-NTL8 NAC domain (Arabidopsis thaliana, UniProt Q9XIN7 14-156).
T8 sequence: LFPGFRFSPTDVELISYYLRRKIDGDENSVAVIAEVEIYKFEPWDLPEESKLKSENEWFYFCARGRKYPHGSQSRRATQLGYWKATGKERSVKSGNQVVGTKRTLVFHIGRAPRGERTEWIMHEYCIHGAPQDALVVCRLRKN
A digest of the protocol: as §1

The target of the next assay is T9, GST-SND1(1-203) (Arabidopsis thaliana, UniProt Q9LPI7 1-203).
T9 sequence: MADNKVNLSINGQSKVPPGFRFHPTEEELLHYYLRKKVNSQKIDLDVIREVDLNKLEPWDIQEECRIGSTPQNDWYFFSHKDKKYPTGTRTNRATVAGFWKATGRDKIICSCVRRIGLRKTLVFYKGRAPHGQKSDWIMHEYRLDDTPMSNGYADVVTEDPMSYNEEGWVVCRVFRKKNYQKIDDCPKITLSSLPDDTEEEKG
The method in brief: as §1

The target in the next assay is T10, GST-VND3 NAC domain (Arabidopsis thaliana, UniProt Q9FH59 12-162).
T10 sequence: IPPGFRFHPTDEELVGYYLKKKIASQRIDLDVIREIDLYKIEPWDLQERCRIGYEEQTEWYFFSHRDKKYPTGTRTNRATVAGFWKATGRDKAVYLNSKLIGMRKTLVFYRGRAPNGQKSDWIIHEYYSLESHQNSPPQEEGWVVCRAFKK
A digest of the protocol: as §1

A further assay addresses T11, GST-VND7 NAC domain (Arabidopsis thaliana, UniProt Q9C8W9 9-158).
T11 sequence: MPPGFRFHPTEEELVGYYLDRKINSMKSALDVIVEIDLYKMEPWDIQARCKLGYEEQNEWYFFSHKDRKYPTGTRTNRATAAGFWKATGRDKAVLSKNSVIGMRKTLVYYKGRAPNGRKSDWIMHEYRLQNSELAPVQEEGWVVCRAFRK
The method in brief: as §1

Chain of GST-NTL6(1-168) (Q9SCK6 1-168): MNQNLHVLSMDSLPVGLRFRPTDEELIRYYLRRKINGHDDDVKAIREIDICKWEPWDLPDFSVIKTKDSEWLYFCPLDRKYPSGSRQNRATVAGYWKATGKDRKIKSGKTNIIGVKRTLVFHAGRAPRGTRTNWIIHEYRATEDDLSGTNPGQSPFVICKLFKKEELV

Consider AAGGTAAC, for which the binding signal was 0.233 E-score with GST-ANAC092(1-176); 0.309 E-score with GST-NTL6(1-168); 0.141 E-score with GST-ANAC019 NAC domain; 0.185 E-score with GST-ANAC055(1-171); 0.142 E-score with GST-ATAF1 NAC domain; 0.285 E-score in assay [1]. Moreover, the binding signal was 0.151 E-score in the assay with GST-NAP(1-166); 0.232 E-score with GST-NST2(1-184); 0.441 E-score with GST-NTL8 NAC domain; 0.188 E-score with GST-SND1(1-203); 0.154 E-score with GST-VND3 NAC domain; 0.194 E-score with GST-VND7 NAC domain.

GTACGTTA: the binding signal in the assay with GST-ANAC092(1-176) came to 0.42 E-score; with GST-NTL6(1-168), 0.0779 E-score; with GST-ANAC019 NAC domain, 0.0888 E-score; with GST-ANAC055(1-171) it was 0.226 E-score; in the assay with GST-ATAF1 NAC domain, 0.325 E-score; in assay [1] it was 0.426 E-score. The binding signal with GST-NAP(1-166) is 0.173 E-score; with GST-NST2(1-184), 0.316 E-score; in the assay with GST-SND1(1-203), 0.415 E-score; in the assay with GST-VND3 NAC domain it was 0.253 E-score; in the assay with GST-VND7 NAC domain, 0.148 E-score.

Consider ACGCAACT, for which the binding signal came to 0.472 E-score with GST-ANAC092(1-176); 0.105 E-score with GST-NTL6(1-168); 0.477 E-score with GST-ANAC019 NAC domain; 0.433 E-score with GST-ANAC055(1-171); 0.416 E-score in the assay with GST-ATAF1 NAC domain; 0.472 E-score in assay [1]. The binding signal with GST-NAP(1-166) came to 0.478 E-score; with GST-NST2(1-184), 0.39 E-score; with GST-NTL8 NAC domain, 0.0824 E-score; with GST-SND1(1-203) it was 0.422 E-score; with GST-VND3 NAC domain it was 0.462 E-score; with GST-VND7 NAC domain, 0.462 E-score.

On to CACGCAAA, for which the binding signal turned out to be 0.487 E-score in the assay with GST-ANAC092(1-176); 0.107 E-score with GST-NTL6(1-168); 0.421 E-score with GST-ANAC019 NAC domain; 0.348 E-score in the assay with GST-ANAC055(1-171); 0.292 E-score in the assay with GST-ATAF1 NAC domain; 0.486 E-score in [1]. In addition, the binding signal in the assay with GST-NAP(1-166) was determined as 0.385 E-score; in the assay with GST-NST2(1-184), 0.389 E-score; with GST-NTL8 NAC domain it was 0.0878 E-score; in the assay with GST-SND1(1-203), 0.426 E-score; with GST-VND3 NAC domain, 0.396 E-score; in the assay with GST-VND7 NAC domain, 0.419 E-score.

As to GTTCCTTA, the binding signal was found to be 0.136 E-score with GST-ANAC092(1-176); 0.458 E-score with GST-NTL6(1-168); 0.141 E-score with GST-ANAC019 NAC domain; 0.0564 E-score in the assay with GST-ANAC055(1-171); 0.151 E-score in the assay with GST-ATAF1 NAC domain; 0.237 E-score in assay [1]. In addition, the binding signal in the assay with GST-NAP(1-166) stood at 0.117 E-score; with GST-NST2(1-184), 0.139 E-score; in the assay with GST-NTL8 NAC domain, 0.329 E-score; with GST-SND1(1-203), 0.376 E-score; with GST-VND3 NAC domain, 0.249 E-score; with GST-VND7 NAC domain, 0.147 E-score.

As to AAACGTAA, the binding signal was found to be 0.261 E-score with GST-ANAC092(1-176); 0.216 E-score with GST-NTL6(1-168); 0.268 E-score with GST-ANAC019 NAC domain; 0.325 E-score with GST-ANAC055(1-171); 0.296 E-score in the assay with GST-ATAF1 NAC domain; 0.378 E-score in [1]. Besides, the binding signal in the assay with GST-NAP(1-166) was determined as 0.294 E-score; with GST-NST2(1-184) it was 0.302 E-score; with GST-NTL8 NAC domain, 0.154 E-score; with GST-SND1(1-203), 0.435 E-score; in the assay with GST-VND3 NAC domain it was 0.344 E-score; with GST-VND7 NAC domain, 0.294 E-score.
